This is an account of results in PubChem BioAssay AID1347074 (Center for Chemical Genomics, University of Michigan, 2019).

Out of some 47,000 compounds screened, about 2,800 (6%) were called active. Rule as the data show it: active = z-score above about 3 (passing the limit was not always enough); inactive = the rest. The full list was thinned out, with actives kept by preference.

Endoribonuclease Dicer (Homo sapiens), sequence (Q9UPY3 whole entry, looked up): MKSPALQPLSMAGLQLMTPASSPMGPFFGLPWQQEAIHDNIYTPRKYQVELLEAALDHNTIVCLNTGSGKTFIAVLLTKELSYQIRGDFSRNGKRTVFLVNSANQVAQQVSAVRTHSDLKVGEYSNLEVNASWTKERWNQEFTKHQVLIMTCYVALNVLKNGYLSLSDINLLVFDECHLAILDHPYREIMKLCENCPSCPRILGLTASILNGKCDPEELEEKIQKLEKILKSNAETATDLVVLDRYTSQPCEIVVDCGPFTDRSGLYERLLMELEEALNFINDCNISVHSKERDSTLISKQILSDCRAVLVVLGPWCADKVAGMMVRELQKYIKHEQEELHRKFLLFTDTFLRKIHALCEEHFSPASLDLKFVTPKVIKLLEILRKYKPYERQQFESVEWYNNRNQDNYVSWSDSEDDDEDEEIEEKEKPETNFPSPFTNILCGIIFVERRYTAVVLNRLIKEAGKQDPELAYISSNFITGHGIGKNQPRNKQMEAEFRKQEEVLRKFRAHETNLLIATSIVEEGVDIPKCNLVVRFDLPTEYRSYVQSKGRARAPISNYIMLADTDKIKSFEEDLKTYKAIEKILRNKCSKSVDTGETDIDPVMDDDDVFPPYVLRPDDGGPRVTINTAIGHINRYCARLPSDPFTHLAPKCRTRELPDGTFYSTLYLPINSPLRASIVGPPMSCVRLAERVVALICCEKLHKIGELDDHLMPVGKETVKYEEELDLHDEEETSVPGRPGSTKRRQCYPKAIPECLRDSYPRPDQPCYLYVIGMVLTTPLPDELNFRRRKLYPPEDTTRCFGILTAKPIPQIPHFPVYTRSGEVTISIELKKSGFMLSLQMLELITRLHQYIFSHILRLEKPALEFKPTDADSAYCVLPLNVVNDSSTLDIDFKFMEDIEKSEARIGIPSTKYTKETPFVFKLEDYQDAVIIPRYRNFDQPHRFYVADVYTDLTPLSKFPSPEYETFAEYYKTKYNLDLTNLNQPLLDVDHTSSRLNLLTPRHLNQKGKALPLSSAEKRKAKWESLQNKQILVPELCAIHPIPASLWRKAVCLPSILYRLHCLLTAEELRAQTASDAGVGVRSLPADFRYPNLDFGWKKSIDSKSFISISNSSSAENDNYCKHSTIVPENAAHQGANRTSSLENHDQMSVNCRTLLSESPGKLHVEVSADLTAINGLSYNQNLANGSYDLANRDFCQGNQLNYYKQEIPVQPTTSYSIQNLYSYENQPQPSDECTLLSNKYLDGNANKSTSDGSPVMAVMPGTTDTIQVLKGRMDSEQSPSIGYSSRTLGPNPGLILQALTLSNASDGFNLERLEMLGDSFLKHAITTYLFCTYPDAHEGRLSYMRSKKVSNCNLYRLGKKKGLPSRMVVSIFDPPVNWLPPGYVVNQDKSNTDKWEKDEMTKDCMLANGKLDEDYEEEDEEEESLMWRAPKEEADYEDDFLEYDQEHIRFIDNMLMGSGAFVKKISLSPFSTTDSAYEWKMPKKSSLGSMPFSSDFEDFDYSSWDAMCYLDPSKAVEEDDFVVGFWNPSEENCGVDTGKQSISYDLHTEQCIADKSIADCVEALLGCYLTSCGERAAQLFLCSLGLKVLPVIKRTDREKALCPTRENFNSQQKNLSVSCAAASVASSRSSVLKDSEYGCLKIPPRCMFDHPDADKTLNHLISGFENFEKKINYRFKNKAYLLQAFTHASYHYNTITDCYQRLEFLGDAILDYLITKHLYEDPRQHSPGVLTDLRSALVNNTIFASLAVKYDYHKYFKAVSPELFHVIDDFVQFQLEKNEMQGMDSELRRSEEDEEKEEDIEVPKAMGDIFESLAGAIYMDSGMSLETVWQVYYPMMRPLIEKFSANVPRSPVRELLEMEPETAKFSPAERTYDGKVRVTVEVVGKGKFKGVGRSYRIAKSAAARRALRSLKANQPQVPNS

The experiment has as its target Endoribonuclease Dicer (Homo sapiens) (UniProt Q9UPY3). The experiment can be described thus: Dicer cleavage of pre-miR-21 blockers – biochemical, cat-ELCCA, chemiluminescence, primary screen (AID 1347074).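 Also: plate controls were vehicle for no effect and no enzyme for full effect; higher signal means more uncleaved substrate so more Dicer inhibition.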 Particulars: cat-ELCCA pre-miR-21 Dicer processing, at 25 µM, stronger effect = higher value.
With `CC(C)(C)c1cc(N/C=C/c2nnnn2-c2ccccc2)no1`, the z-score was -0.3 (inactive).

For the compound `CC1=CC(C)(C)N(S(=O)(=O)c2ccc(C)cc2)c2cc3c(cc21)OCO3`, the z-score is 3.26 (active).

Regarding `Cc1cc(C)cc(N2CC(C)Cn3c2nc2c3c(=O)n(CC(=O)O)c(=O)n2C)c1` (configuration not stated), the z-score is -0.04 (inactive).

For `CCOC(=O)c1c(C)oc2ccc(OCc3ccc(C(=O)OC)cc3)cc12`, the z-score is 0.32 (inactive). As for `COc1cc(CN(Cc2ccccc2)C(=S)Nc2c(C)cccc2C)cc(OC)c1OC`, the figure is 1.24 (inactive).

Turning to `C=CCOc1ccc(C(=O)N(Cc2ccc(OC)cc2)C2CCS(=O)(=O)C2)cc1` (configuration not stated), the z-score is 1.67 (inactive). With `N#Cc1cccc(CSc2ncnc(N)n2)c1`, the z-score is 3.87 (active).

In the case of `CC1=C(C(N)=O)C(c2ccc(F)cc2)n2nnnc2N1` (configuration not stated), the z-score is -0.27 (inactive).

As to `Cc1cc(Br)ccc1Nc1ncnc(N)n1`, the z-score is 0.67 (inactive). Take `NNC(=O)c1cnn(-c2ccccc2)c1C(F)(F)F`: the z-score was -1.32 (inactive). The same measure for `CCCOC(=O)C1=C(C)Nc2nnnn2C1c1cc(Br)ccc1OC` (configuration not stated): 3.54 (active). Regarding `CCCNC(=O)NNC(=O)Cn1nnc(N2CCOCC2)n1`, the z-score is 11.9 (inactive).

For `CCCCCCCCc1ccc(C(=O)O)cc1`, the z-score is -0.9 (inactive). With `COc1ccc2c(c1)CCc1sc(N)nc1-2`, the z-score was -2.97 (inactive). With `Oc1c(Cl)cc(Cl)c(Cl)c1Cc1c(O)c(Cl)cc(Cl)c1Cl`, the z-score was 13.8 (active).

`O=C1CC(N2CCN(C(c3ccccc3)c3ccccc3)CC2)C(=O)N1c1cccc(Cl)c1` (configuration not stated): the z-score was -0.21 (inactive). The same measure for `N#Cc1ccc(N2CCN(C(=O)c3cc(-c4ccc(Cl)cc4)oc3C(F)(F)F)CC2)cc1`: 0.32 (inactive).

Consider `Cc1cc(N2C(=O)CC(C)(C)CC2=O)n(C)n1`, for which the z-score is -0.86 (inactive). In the case of `O=C(Oc1ccc(Br)cc1)c1cccnc1`, the z-score was 5.46 (active).

In the case of `O=C1C=C(NNc2ccccc2)CCC1`, the z-score is 3.26 (active). As for `COc1cc(C)c(Cl)cc1S(=O)(=O)n1ccnc1`, the figure is -0.35 (inactive); as for `CCc1ccc(C2c3c(oc4ccc(C)cc4c3=O)C(=O)N2c2nccs2)cc1` (configuration not stated), 0.49 (inactive). The same measure for `O=C(O)CSCC(=O)Nc1ccccc1Sc1ncnc2cc(-c3ccccc3)sc12`: -0.26 (inactive); for `CN(C)CCN1C(=O)C(=O)/C(=C(/O)c2ccc(F)cc2)C1c1cccs1` (configuration not stated): 1.06 (inactive).

With `c1ccc(Nc2nc(-c3ccncc3)cs2)nc1`, the z-score is 2.79 (inactive).

For the compound `Cc1cc(OCC(=O)O)cc2c1C(=O)CC(C)(C)O2`, the z-score was 1.97 (inactive). For `CCOC(=O)C1=C(C)NC2=C(C(=O)c3ccccc32)C1c1cccc(F)c1` (configuration not stated), the z-score was -1.25 (inactive). Regarding `COc1ccc(Cc2nc(-c3ccc(OC)cc3)no2)cc1`, the z-score is 0.51 (inactive). Turning to `Cc1ccc(C(=O)NNc2ncnc3sccc23)cc1`, the z-score is 0.13 (inactive).

Turning to `CSCC(CSC)OC(=O)NC(=O)c1c(Cl)cccc1Cl`, the z-score was -0.86 (inactive). The same measure for `Cc1cc(C)n(C(C)C(=O)Nc2ccc(F)cc2)c(=O)n1` (configuration not stated): 2.63 (inactive); for `O=C1Nc2ccc(Br)cc2C1O` (configuration not stated): -6.13 (inactive). For `CN([C@H]1CCN2CCc3ccccc3C2C1)S(C)(=O)=O` (some centres not stated), the z-score is 3.92 (active). As to `CC(=O)NC(Cc1c[nH]c2ccccc12)C(=O)O` (configuration not stated), the z-score is 2.44 (inactive).

Turning to `CC(C)(C)NC(=O)NCCCN1CCOCC1`, the z-score is 0.22 (inactive). With `COc1ccc(-c2nn3c(-c4ccc(OC)cc4)nnc3c3ccccc23)cc1`, the z-score is 3.15 (active). The same measure for `Cc1cc(C)c(S(=O)(=O)N2CCc3ccccc3C2)c(C)c1`: 0.07 (inactive). On to `O=C(O)c1ccc(NS(=O)(=O)c2cccc3nsnc23)cc1`, for which the z-score is 1.86 (inactive).

Consider `O=C(CSc1nc2ccccc2nc1N1CCOCC1)Nc1ccccc1`, for which the z-score was 1.99 (inactive). As for `Cc1cc2c(cc1C)CSC(C)(c1cccc([N+](=O)[O-])c1)SC2`, the figure is -1.77 (inactive); as for `O=C(NCc1ccccn1)C(=O)Nc1cccc(Br)c1`, 1.05 (inactive); as for `CC1(C)CC2(CC(C)(c3csc(Nc4ccccc4)n3)OC2=O)C(=O)O1` (configuration not stated), 1.11 (inactive). The same measure for `c1cc(CNCc2ccc3c(c2)OCO3)ccn1`: 3.21 (active); for `CCOC(=O)Cc1csc(NC(=O)Nc2cccc3ccccc23)n1`: 6.9 (inactive). As for `CCOC(=O)c1c(N)sc2c1CC(C)(C)OC2`, the figure is -0.32 (inactive).

`CC(=O)c1ccc(OCc2ccc(Cl)c(Cl)c2)c(C)c1O`: the z-score is -0.27 (inactive). As to `CC(=O)N1[C@@H](c2ccc(C)cc2)SC(C)(C)[C@@H]1C(=O)O`, the z-score was 4.5 (active). Take `CCOC(=O)c1c(C)nn(-c2ncccc2[N+](=O)[O-])c1C`: the z-score was -0.17 (inactive). The same measure for `C=CCOc1ccc2c(=O)c(Oc3cc(C)ccc3C)coc2c1`: 1.12 (inactive).

`CC1CC(=O)Nc2ccccc2N1C(=O)Nc1cccc(Cl)c1Cl` (configuration not stated): the z-score is -0.93 (inactive). The same measure for `Cc1nc2cc(CO)ccc2n1-c1ccccc1`: -1.15 (inactive); for `CCOCCOC(=O)C1=C(C)NC2=C(C(=O)CC(c3cccs3)C2)C1c1ccc(OC(C)=O)cc1` (configuration not stated): 0.06 (inactive); for `O=C(Nc1cc(C(F)(F)F)cc(C(F)(F)F)c1)c1csc([N+](=O)[O-])c1`: 1.87 (inactive).

`CC(=O)C(Cc1ccc([N+](=O)[O-])cc1)(Cc1c(F)cccc1Cl)C(C)=O`: the z-score was 3.5 (active). Consider `CC(=Nc1ccccc1)c1nc(-c2ccccc2)oc1O`, for which the z-score is 1.37 (inactive). For `O=C(O)c1cnc(NCc2ccccc2)s1`, the z-score is -1.01 (inactive). Take `Cc1ccc(C(=O)CSc2nnc(-c3ccccc3)n2C)cc1`: the z-score is 8.7 (inactive). `COC(=O)c1c(C)oc2ccc(N(C(=O)Oc3ccccc3)S(=O)(=O)c3ccccc3)cc12`: the z-score is -0.23 (inactive). The same measure for `COc1cc(OC)cc(-c2nc3n(n2)C(c2cccc(OC)c2OC)C2=C(CCCC2=O)N3)c1` (configuration not stated): -0.15 (inactive); for `Cc1cc(=O)[nH]c(SCc2cn3cccnc3n2)n1`: 3.69 (active). The same measure for `COCCCNC(=S)N/N=C/c1ccccc1Cl`: -0.35 (inactive).

On to `COC(=O)c1scc(C)c1NC(=O)C1=Cc2cc(Cl)ccc2OC1`, for which the z-score was -0.31 (inactive). For `O=C(C1Sc2nnc(-c3ccccc3)n2NC1c1ccc(F)cc1)N1CCOCC1` (configuration not stated), the z-score is 2.92 (inactive). For the compound `Cc1[nH]nc2c1C(c1ccccc1Cl)C(C#N)=C(N)O2` (configuration not stated), the z-score was -1.03 (inactive). As for `O=C1CC(c2ccc(F)cc2)Cc2nc3nc(C(F)(F)F)nn3cc21` (configuration not stated), the figure is -0.42 (inactive).

As to `CCOC(=O)c1sc(SC(C)C)c2c1CC(C)(C)CC2=O`, the z-score is -1.12 (inactive).

Regarding `O=C(Nc1ccc2oc(-c3ccncc3)nc2c1)c1sc2ccccc2c1Cl`, the z-score was 0.13 (inactive).
